# Laboratory results taken from PubChem BioAssay (NCI).
# This is part of a sample that, as a whole, favours compounds with a hit. Of some 79,000 tested, about 15% had one in any assay. A number with no mark means an inactive call. The source made the active and inactive calls. Rule as the data show it: active = growth inhibition above about 70%; inactive = the rest.
# Assays:
# [1] = NCI Yeast Anticancer Drug Screen. Data for the rad50 strain (AID 155);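 also: 0% = growth of vehicle-only cultures of the same strain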; details: S. cerevisiae rad50 strain growth inhibition; at 50.0 µM; hits give high values
# Method in brief: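 Inhibition values express reduced yeast growth in compound-treated cultures relative to vehicle-treated controls.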
# [2] = NCI Yeast Anticancer Drug Screen. Data for the mec2-1 strain (AID 157); details: S. cerevisiae mec2-1 strain, at 50.0 µM, hits give high values
# Method in brief: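 Strain: mec2-1 (DNA repair/cell cycle alteration). Compound exposure, then growth measured; inhibition expressed relative to vehicle.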
# [3] = NCI Yeast Anticancer Drug Screen. Data for the sgs1 mgt1 strain (AID 161);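 also: 0% = growth of cultures given vehicle only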; details: S. cerevisiae sgs1 mgt1 strain, at 50.0 µM, hits give high values
# Method in brief: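 Inhibition of yeast growth, normalised to vehicle-treated controls, is reported for a strain bearing genetic alterations in DNA damage repair.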
# [4] = NCI Yeast Anticancer Drug Screen. Data for the cln2 rad14 strain (AID 165);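 also: 0% = growth equal to vehicle treated cultures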; details: S. cerevisiae cln2 rad14 strain, at 50.0 µM, hits give high values
# Method in brief: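 Compounds are applied to the cln2 rad14 yeast strain, and growth is then compared with that of vehicle-treated cultures to give inhibition.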
# [5] = NCI Yeast Anticancer Drug Screen. Data for the bub3 strain (AID 167); details: S. cerevisiae bub3 mutant strain, at 50.0 µM, hits give high values
# Method in brief: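 Steps: expose the mutant yeast strain to compound; grow alongside vehicle-treated cultures; measure growth; express inhibition against the vehicle cultures.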
# [6] = NCI Yeast Anticancer Drug Screen. Data for the mlh1 rad18 strain (AID 175); details: S. cerevisiae mlh1 rad18 strain growth inhibition; at 50.0 µM; hits give high values
# Method in brief: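 Read-out is yeast growth inhibition, calculated against vehicle-only controls. The compound was applied to a strain engineered with DNA damage repair alterations.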
SMILES,growth inhibition [1],growth inhibition [2],growth inhibition [3],growth inhibition [4],growth inhibition [5],growth inhibition [6]
CN(C)Cc1ccc(-c2cc3onc(-c4ccccc4)c3c(=O)n2C)cc1,-22.9%,-13.1%,-29.5%,-8.4%,-28%,2.5%
CCC[CH2][Ge]([Cl])([Cl])[CH2]CCC,28.6%,30.8%,30.9%,14.9%,40.9%,33.4%
O=c1ccc2cc3c(cc2[nH]1)OCO3,2.5%,-1.25%,-4.2%,-39.5%,-9.2%,7.05%
CS(=O)(=O)CC(O)(c1ccc(Cl)cc1)c1ccccn1 (stereo unspecified),11.5%,0.85%,-6.55%,-21.6%,-0.8%,3.8%
CC1C(c2ccccc2)=CCON1c1ccccc1 (stereo unspecified),-2.9%,-16.6%,-24.4%,13.4%,-3.75%,-28.1%
CN(C)C(=S)/N=c1\ss/c(=N\C(=S)N(C)C)n1C1CCCCC1,15%,9.35%,13.4%,-23.1%,-18.6%,22.2%
CCOC(=O)C1CCCCC1NC1CCCCC1C(=O)OCC (stereo unspecified),4.65%,-2.35%,-22.9%,-14.2%,-16.2%,8.9%
NC(N)=NC1CCc2ccccc2C1 (stereo unspecified),4.4%,-2.85%,-4%,-5.1%,-0.6%,-5.1%
S=C1Cc2c(-c3ccc(Br)cc3)cc(-c3ccccc3)nc2-c2ccccc2N1,19.9%,14.7%,23.4%,20.6%,22.9%,23.2%
O=C1C=C(Oc2ccccc2)C(=O)C=C1Oc1ccccc1,-8.15%,-3.55%,-27.1%,-23.8%,14.3%,-11.1%
O=P(O)(OCC(Br)CBr)OCC(Br)CBr (stereo unspecified),-12.4%,-7.05%,11.2%,-45%,1.75%,23.8%
CCOC(=O)c1cnc2ccccc2c1N=[N+]=[N-],-0.9%,27.8%,25.5%,-34%,40.5%,29.9%
COc1ccc(OC)c(NC(=O)SC(C)C)c1,-5.3%,-21.8%,-9.45%,0.15%,18.2%,-3.65%
O=c1[nH]nc(-c2ccccc2)c2c1[nH]c1ccccc12,-13.8%,-15.7%,-0.85%,-33.9%,-12.4%,-12.1%
O=C(O)c1ccc(C2C(=O)N[C@@H]3CCC[C@H]23)cc1 (stereo partly specified),-33%,-5.75%,-22.1%,6.05%,-12.9%,-32.1%
OC(c1ccccc1)(C(F)(F)F)C(F)(F)F,3%,5.85%,6.1%,14.3%,9.9%,8.75%
CC(SC(=S)N1CCOCC1)c1cc2oc(=O)n(C)c2cc1Cl (stereo unspecified),2.4%,7.95%,8.35%,-5.15%,24.8%,20.5%
C=C1C(=O)OC2C1C(OC(=O)/C(=C/C)COC(C)=O)CC1(CO1)C1C(OC(=O)/C(=C/C)CO)C=C(C)C21 (stereo unspecified),-20.6%,-19%,-21.1%,1.55%,-41.1%,-8.05%
CCOC(=O)CC(=O)CC,8.5%,-16.6%,-18.8%,7.55%,-6.45%,3.25%
CC(C)(CCC(C)(C)c1ccccc1)c1ccccc1,-2.7%,-35.7%,-9.2%,-9.75%,-17.9%,-8.25%
CC1OC(n2ccc3ccc([N+](=O)[O-])cc32)C(O)C(O)C1O (stereo unspecified),-5.2%,-3.85%,-32.7%,-12.2%,-27.8%,-21.4%

SMILES,growth inhibition [1],growth inhibition [2],growth inhibition [3],growth inhibition [4],growth inhibition [5],growth inhibition [6]
CC1=NC(=Cc2ccccc2O)C(=O)N1n1c(-c2ccccc2)nc2ccccc2c1=O,22.4%,17.7%,51.5%,16.6%,42.5%,44.5%
CCOCCOC(=O)OCCOCC,10.3%,1.9%,22.4%,-4.3%,12.1%,28%
CC(C)CC(C)N=C1CC2CCC1(C)C2(C)C (stereo unspecified),-32.3%,-24.6%,-3.35%,-14.2%,-7.15%,-7.05%
COc1cnc2cc(C(=O)O)c3ccccc3c2c1,40.5%,9.7%,13.2%,23.1%,-1.15%,29.1%
Nc1ccc(N=Nc2ccncc2)c2ccccc12,31.7%,22.5%,4.1%,-15.1%,28%,19.7%
Cn1c2ccc(Br)cc2c2cc(Br)cc([N+](=O)[O-])c21,6.55%,5.05%,14.9%,-4.95%,-2.05%,15.3%
CCCCNC(=O)c1ccccc1N,-20.2%,-6.15%,-30.7%,-8%,-16%,-22.4%
CCOC(=O)N1CN(C(=O)OCC)CN(C(=O)OCC)C1,15.7%,19.5%,9.45%,-7.6%,29.4%,-5.45%
CCC/C=N/Nc1ccc([N+](=O)[O-])cc1[N+](=O)[O-],-11.3%,-9.95%,0.3%,-12.5%,0.9%,-16.1%
O=S(=O)(Cc1c[nH]c2ccccc12)c1ccccc1,34.1%,-3.2%,31.1%,11.3%,20.5%,37.6%
CS/C(=N\S(=O)(=O)c1cc(C)c(Cl)cc1Cl)NNc1cnc2ccccc2n1,-12.1%,-23.4%,-7.1%,11.9%,-17.2%,1.7%
O=S(=O)(NC1CCC(CC2CCCCC2)CC1)c1ccccc1 (stereo unspecified),81% (active),42%,47.5%,40%,88.4% (active),82.5% (active)
CCN(CC)C(=S)N/N=C/c1ccccn1,89.5% (active),92% (active),91% (active),89.2% (active),89.8% (active),90.3% (active)
FC(F)(F)c1cccc(NC(=S)SCc2ccc(Cl)c(Cl)c2)c1,98.3% (active),98.8% (active),98.8% (active),99.1% (active),98% (active),98.2% (active)
CNc1ccccc1C(=O)N/N=C/c1cccc([N+](=O)[O-])c1,-0.9%,1.05%,-39%,-8.6%,32.5%,-8.9%
S=C(S)OC1CCCCC1.[Zn+2],-14.9%,-15.8%,-22.2%,-50.9%,-24.8%,-12.2%
CC(C)(C)C1=CC(=C(c2ccc(-c3c4nc(c(-c5ccc(C(=C6C=C(C(C)(C)C)C(=O)C(C(C)(C)C)=C6)c6cc(C(C)(C)C)c(O)c(C(C)(C)C)c6)cc5)c5ccc([nH]5)c(-c5ccc(C(=C6C=C(C(C)(C)C)C(=O)C(C(C)(C)C)=C6)c6cc(C(C)(C)C)c(O)c(C(C)(C)C)c6)cc5)c5nc(c(-c6ccc(C(=C7C=C(C(C)(C)C)C(=O)C(C(C)(C)C)=C7)c7cc(C(C)(C)C)c(O)c(C(C)(C)C)c7)cc6)c6ccc3[nH]6)C=C5)C=C4)cc2)c2cc(C(C)(C)C)c(O)c(C(C)(C)C)c2)C=C(C(C)(C)C)C1=O,4.7%,2.6%,-1.75%,-38.6%,-3.9%,14.4%
CCCCCOP(=O)(Cc1ccc(Cl)cc1)OCCCCC,99.6% (active),99.7% (active),99.5% (active),99.5% (active),99.4% (active),99.5% (active)
Oc1ccc2ccccc2c1/C=N\Sc1ccc(Cl)cc1,49%,34.7%,64.1%,28.8%,32.2%,49%
c1ccc(CNCCNCc2ccccn2)nc1,25.4%,7.45%,16.1%,-61.1%,-1.15%,16.8%
